What was measured:
Test in all cases: DAPPL (digital affinity profiling via proximity ligation, sequencing); 10 mM Tris-HCl pH 7.5, 50 mM NaCl, 1 mM DTT, 4% glycerol, room temperature, 30 min; GST-TFs on glutathione beads, 16-mer random dsDNA library, 0.1% formaldehyde crosslink after washing; high values mean tight binding
Conditions in all cases: protein: recombinant; tags: N-terminal GST; dsDNA, one strand shown
FLI1 = biological target: T1, FLI1 (Homo sapiens, UniProt Q01543 1-452)
T1 sequence: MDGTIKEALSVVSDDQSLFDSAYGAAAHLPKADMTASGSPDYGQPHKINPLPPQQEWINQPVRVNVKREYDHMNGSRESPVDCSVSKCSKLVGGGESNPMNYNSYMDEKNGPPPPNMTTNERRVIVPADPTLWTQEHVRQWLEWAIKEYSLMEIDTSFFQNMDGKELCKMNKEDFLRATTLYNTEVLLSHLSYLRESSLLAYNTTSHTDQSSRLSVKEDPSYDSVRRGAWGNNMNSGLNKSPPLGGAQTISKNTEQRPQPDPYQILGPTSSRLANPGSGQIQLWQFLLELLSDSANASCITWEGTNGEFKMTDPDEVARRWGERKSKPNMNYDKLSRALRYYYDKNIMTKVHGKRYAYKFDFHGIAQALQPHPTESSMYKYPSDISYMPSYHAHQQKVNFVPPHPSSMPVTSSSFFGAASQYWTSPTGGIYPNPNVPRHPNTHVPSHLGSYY
Procedure, shortened: (§1)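 Pools were built from human transcription factors expressed in yeast as GST fusions, captured on glutathione beads and DNA-barcoded, along with a tag-only sample. Incubation with 200 nmole of a 16-mer random double-stranded DNA library lasted 30 min at room temperature in Tris/NaCl/DTT/glycerol buffer, and was followed by washing, 0.1% formaldehyde crosslinking, proximity ligation, PCR amplification and Illumina NextSeq500 sequencing. Binding signal is the quotient of each hexamer's read frequency for a factor and its frequency for the tag-only sample.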

ELK1 = biological target: T2, ELK1 (Homo sapiens, UniProt P19419 1-428)
T2 sequence: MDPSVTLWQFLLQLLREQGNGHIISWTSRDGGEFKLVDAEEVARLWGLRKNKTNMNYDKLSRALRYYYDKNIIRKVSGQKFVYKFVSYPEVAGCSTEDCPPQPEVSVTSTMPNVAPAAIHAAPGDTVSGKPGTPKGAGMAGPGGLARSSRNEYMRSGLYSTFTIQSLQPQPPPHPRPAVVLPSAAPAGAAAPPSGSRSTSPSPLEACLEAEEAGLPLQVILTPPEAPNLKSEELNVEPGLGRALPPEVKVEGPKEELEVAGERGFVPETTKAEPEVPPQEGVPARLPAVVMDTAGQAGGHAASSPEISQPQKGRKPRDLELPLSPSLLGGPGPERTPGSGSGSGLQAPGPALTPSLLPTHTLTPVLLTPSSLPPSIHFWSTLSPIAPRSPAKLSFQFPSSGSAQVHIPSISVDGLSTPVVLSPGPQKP
Procedure, shortened: as §1

GABPA = biological target: T3, GABPA (Homo sapiens, UniProt Q06546 1-454)
T3 sequence: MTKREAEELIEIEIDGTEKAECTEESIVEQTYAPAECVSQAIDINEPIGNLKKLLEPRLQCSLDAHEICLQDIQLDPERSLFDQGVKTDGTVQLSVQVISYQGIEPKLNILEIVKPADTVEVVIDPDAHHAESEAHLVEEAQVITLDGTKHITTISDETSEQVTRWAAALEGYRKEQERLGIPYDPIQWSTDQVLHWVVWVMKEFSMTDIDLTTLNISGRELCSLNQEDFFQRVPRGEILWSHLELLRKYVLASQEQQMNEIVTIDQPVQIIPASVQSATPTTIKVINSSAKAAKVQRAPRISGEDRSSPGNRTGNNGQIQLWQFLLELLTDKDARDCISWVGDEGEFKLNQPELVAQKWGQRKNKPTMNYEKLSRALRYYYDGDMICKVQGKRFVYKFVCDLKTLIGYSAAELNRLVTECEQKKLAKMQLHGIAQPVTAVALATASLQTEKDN
Procedure, shortened: as §1

ERG = biological target: T4, ERG (Homo sapiens, UniProt P11308 1-479)
T4 sequence: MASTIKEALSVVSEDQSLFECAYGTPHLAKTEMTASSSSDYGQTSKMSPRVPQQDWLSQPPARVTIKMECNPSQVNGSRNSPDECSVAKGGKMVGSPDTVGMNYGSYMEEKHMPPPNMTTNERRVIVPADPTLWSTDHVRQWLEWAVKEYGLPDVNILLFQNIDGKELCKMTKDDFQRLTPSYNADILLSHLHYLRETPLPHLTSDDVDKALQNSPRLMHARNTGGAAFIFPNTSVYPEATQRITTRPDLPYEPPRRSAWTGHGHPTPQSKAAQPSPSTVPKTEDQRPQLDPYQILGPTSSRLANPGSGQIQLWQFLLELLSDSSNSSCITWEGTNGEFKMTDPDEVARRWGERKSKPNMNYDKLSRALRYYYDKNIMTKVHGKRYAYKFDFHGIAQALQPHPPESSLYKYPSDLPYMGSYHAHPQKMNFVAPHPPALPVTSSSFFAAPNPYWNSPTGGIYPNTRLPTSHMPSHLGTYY
Procedure, shortened: as §1

ELF1 = ELF1 (Homo sapiens, UniProt P32519 1-619)
Sequence of ELF1 (P32519 whole entry): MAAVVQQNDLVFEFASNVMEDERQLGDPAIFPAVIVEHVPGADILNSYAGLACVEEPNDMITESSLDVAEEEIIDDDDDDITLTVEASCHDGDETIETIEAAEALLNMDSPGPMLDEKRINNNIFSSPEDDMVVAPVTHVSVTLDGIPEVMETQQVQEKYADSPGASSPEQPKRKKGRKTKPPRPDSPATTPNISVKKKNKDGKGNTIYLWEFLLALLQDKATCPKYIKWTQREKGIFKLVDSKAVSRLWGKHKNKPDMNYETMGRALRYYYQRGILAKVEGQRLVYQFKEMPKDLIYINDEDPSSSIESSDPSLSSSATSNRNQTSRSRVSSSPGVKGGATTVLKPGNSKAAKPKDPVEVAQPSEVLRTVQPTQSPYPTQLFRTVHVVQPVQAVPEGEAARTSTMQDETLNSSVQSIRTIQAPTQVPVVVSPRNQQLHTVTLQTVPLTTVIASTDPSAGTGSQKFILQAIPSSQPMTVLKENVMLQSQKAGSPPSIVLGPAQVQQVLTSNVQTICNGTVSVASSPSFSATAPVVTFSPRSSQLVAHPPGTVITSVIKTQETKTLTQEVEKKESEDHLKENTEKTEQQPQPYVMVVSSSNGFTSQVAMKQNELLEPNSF
Procedure, shortened: as §1

EHF = biological target: T5, EHF (Homo sapiens, UniProt Q9NZC4 1-300)
T5 sequence: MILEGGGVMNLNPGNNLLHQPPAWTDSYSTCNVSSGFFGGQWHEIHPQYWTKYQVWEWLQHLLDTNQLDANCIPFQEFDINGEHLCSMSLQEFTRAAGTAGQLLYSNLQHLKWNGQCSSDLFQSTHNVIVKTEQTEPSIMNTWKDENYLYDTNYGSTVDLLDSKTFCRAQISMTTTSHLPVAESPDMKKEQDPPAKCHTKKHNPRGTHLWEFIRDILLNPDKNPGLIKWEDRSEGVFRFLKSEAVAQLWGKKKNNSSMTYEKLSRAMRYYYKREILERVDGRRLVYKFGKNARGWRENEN
Procedure, shortened: as §1

SPI1 = SPI1 (Homo sapiens, UniProt P17947 1-270)
Procedure, shortened: as §1

SPIB = SPIB (Homo sapiens, UniProt Q01892 1-262)
Sequence of SPIB (Q01892 whole entry): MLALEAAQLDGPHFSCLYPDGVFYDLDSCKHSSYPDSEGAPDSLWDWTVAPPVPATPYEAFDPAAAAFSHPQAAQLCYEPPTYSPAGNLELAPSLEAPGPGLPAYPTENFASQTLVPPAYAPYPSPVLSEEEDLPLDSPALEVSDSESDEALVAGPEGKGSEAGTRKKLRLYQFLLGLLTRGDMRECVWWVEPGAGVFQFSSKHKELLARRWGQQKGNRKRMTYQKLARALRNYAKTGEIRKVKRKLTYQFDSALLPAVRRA
Procedure, shortened: as §1

ELK3 = biological target: T6, ELK3 (Homo sapiens, UniProt P41970 1-407)
T6 sequence: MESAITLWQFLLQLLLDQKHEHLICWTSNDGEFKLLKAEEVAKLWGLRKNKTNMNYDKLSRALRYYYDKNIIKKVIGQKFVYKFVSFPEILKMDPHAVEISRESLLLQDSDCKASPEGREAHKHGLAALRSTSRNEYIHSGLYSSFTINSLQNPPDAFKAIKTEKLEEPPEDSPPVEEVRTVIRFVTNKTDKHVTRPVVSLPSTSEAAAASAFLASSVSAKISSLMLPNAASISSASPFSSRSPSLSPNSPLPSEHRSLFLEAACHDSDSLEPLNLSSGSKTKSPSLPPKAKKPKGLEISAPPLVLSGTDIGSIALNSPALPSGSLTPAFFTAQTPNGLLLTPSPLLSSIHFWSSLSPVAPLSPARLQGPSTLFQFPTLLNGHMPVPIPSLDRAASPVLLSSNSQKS
Procedure, shortened: as §1

Sequence | binding signal (FLI1) | binding signal (ELK1) | binding signal (GABPA) | binding signal (ERG) | binding signal (ELF1) | binding signal (EHF) | binding signal (SPI1) | binding signal (SPIB) | binding signal (ELK3)
AGCTGC | 1.16 fold enrichment (6-mer frequency, TF over GST control) | 1.16 fold enrichment (6-mer frequency, TF over GST control) | 1.17 fold enrichment (6-mer frequency, TF over GST control) | 1.1 fold enrichment (6-mer frequency, TF over GST control) | 1.18 fold enrichment (6-mer frequency, TF over GST control) | 1.18 fold enrichment (6-mer frequency, TF over GST control) | 1.11 fold enrichment (6-mer frequency, TF over GST control) | 1.24 fold enrichment (6-mer frequency, TF over GST control) | 1.01 fold enrichment (6-mer frequency, TF over GST control)
TTTGGA | 1.15 fold enrichment (6-mer frequency, TF over GST control) | 1.14 fold enrichment (6-mer frequency, TF over GST control) | 1.24 fold enrichment (6-mer frequency, TF over GST control) | 1.11 fold enrichment (6-mer frequency, TF over GST control) | 1.18 fold enrichment (6-mer frequency, TF over GST control) | 1.09 fold enrichment (6-mer frequency, TF over GST control) | 1.19 fold enrichment (6-mer frequency, TF over GST control) | 1.22 fold enrichment (6-mer frequency, TF over GST control) | 1.14 fold enrichment (6-mer frequency, TF over GST control)
ATATGT | 1.09 fold enrichment (6-mer frequency, TF over GST control) | 1.08 fold enrichment (6-mer frequency, TF over GST control) | 1.16 fold enrichment (6-mer frequency, TF over GST control) | 1.1 fold enrichment (6-mer frequency, TF over GST control) | 1.2 fold enrichment (6-mer frequency, TF over GST control) | 1.13 fold enrichment (6-mer frequency, TF over GST control) | 1.09 fold enrichment (6-mer frequency, TF over GST control) | 1.18 fold enrichment (6-mer frequency, TF over GST control) | 1.14 fold enrichment (6-mer frequency, TF over GST control)
CTAAAC | 1.24 fold enrichment (6-mer frequency, TF over GST control) | 1.18 fold enrichment (6-mer frequency, TF over GST control) | 1.23 fold enrichment (6-mer frequency, TF over GST control) | 1.23 fold enrichment (6-mer frequency, TF over GST control) | 1.24 fold enrichment (6-mer frequency, TF over GST control) | 1.18 fold enrichment (6-mer frequency, TF over GST control) | 1.17 fold enrichment (6-mer frequency, TF over GST control) | 1.19 fold enrichment (6-mer frequency, TF over GST control) | 1.2 fold enrichment (6-mer frequency, TF over GST control)
ATTATC | 1.35 fold enrichment (6-mer frequency, TF over GST control) | 1.35 fold enrichment (6-mer frequency, TF over GST control) | 1.34 fold enrichment (6-mer frequency, TF over GST control) | 1.32 fold enrichment (6-mer frequency, TF over GST control) | 1.29 fold enrichment (6-mer frequency, TF over GST control) | 1.28 fold enrichment (6-mer frequency, TF over GST control) | 1.35 fold enrichment (6-mer frequency, TF over GST control) | 1.27 fold enrichment (6-mer frequency, TF over GST control) | 1.32 fold enrichment (6-mer frequency, TF over GST control)
CCACCC | 1.17 fold enrichment (6-mer frequency, TF over GST control) | 1.28 fold enrichment (6-mer frequency, TF over GST control) | 1.28 fold enrichment (6-mer frequency, TF over GST control) | 1.21 fold enrichment (6-mer frequency, TF over GST control) | 1.23 fold enrichment (6-mer frequency, TF over GST control) | 1.31 fold enrichment (6-mer frequency, TF over GST control) | 1.22 fold enrichment (6-mer frequency, TF over GST control) | 1.31 fold enrichment (6-mer frequency, TF over GST control) | 1.23 fold enrichment (6-mer frequency, TF over GST control)
TTACGC | 1.15 fold enrichment (6-mer frequency, TF over GST control) | 1.06 fold enrichment (6-mer frequency, TF over GST control) | 1.07 fold enrichment (6-mer frequency, TF over GST control) | 1.08 fold enrichment (6-mer frequency, TF over GST control) | 1.12 fold enrichment (6-mer frequency, TF over GST control) | 1.06 fold enrichment (6-mer frequency, TF over GST control) | 1.07 fold enrichment (6-mer frequency, TF over GST control) | 1.02 fold enrichment (6-mer frequency, TF over GST control) | 1.21 fold enrichment (6-mer frequency, TF over GST control)

From PMC7862700, “An all-to-all approach to the identification of sequence-specific readers for epigenetic DNA modifications on cytosine”
